PMC5540273 (PLoS ONE, 2017)

Tests used:
Details in all cases: concentration: 1 μM, replicates: in singlicate; n = 1
PIKFYVE = test system: PIKFYVE
PIM1 = test system: PIM1
PIM2 = test system: PIM2
PIM3 = test system: PIM3
PIP5K1A = test system: PIP5K1A
PIP5K1C = test system: PIP5K1C
PIP5K2B = test system: PIP5K2B
PIP5K2C = test system: T1, PIP5K2C
T1 construct: gene PIP4K2C

PKAC-alpha = test system: T2, PKAC-alpha
T2 construct: gene PRKACA

PKAC-beta = test system: T3, PKAC-beta
T3 construct: gene PRKACB

PKMYT1 = test system: PKMYT1
PKN1 = test system: PKN1
PKN2 = test system: PKN2
PLK1 = test system: PLK1
PLK2 = test system: PLK2
PLK3 = test system: PLK3
PLK4 = test system: PLK4
PRKCD = test system: PRKCD
PRKCE = test system: PRKCE
PRKCH = test system: PRKCH
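Also: KINOMEscan kinase panel screen.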

| SMILES | %Inh (PIKFYVE) | %Inh (PIM1) | %Inh (PIM2) | %Inh (PIM3) | %Inh (PIP5K1A) | %Inh (PIP5K1C) | %Inh (PIP5K2B) | %Inh (PIP5K2C) | %Inh (PKAC-alpha) | %Inh (PKAC-beta) | %Inh (PKMYT1) | %Inh (PKN1) | %Inh (PKN2) | %Inh (PLK1) | %Inh (PLK2) | %Inh (PLK3) | %Inh (PLK4) | %Inh (PRKCD) | %Inh (PRKCE) | %Inh (PRKCH) |
| --- | --- | --- | --- | --- | --- | --- | --- | --- | --- | --- | --- | --- | --- | --- | --- | --- | --- | --- | --- | --- |
| O=C(NCCCN1CCOCC1)c1cccc(Nc2nccc(Nc3ccc(Oc4ccccc4)cc3)n2)c1 [GW663929] | 37% | 22% | 0% | 4% | 18% | 0% | 0% | 83% | 4% | 0% | 0% | 16% | 0% | 0% | 0% | 4% | 17% | 0% | 4% | 0% |
| NS(=O)(=O)CCc1cccc(Nc2nccc(-c3c(-c4cccc(NC(=O)c5c(F)cccc5F)c4)nn4ccccc34)n2)c1 [GSK336735] | 0% | 0% | 0% | 0% | 0% | 36% | 0% | 17% | 38% | 37% | 0% | 0% | 0% | 0% | 25% | 48% | 12% | 40% | 0% | 32% |
| Nc1nccc(-c2c(-c3ccc(F)cc3)ncn2C2CCN(CC(F)(F)F)CC2)n1 [SB-236560] | 59% | 0% | 0% | 0% | 47% | 7% | 0% | 60% | 0% | 11% | 20% | 0% | 0% | 0% | 0% | 0% | 17% | 0% | 19% | 0% |
| O=C(NCCNc1ccnc(Nc2ccc(F)cc2)n1)Nc1ccccc1F [GSK1379880] | 0% | 0% | 0% | 0% | 0% | 24% | 0% | 38% | 8% | 0% | 9% | 0% | 0% | 100% | 0% | 0% | 0% | 0% | 0% | 0% |
| COc1cc2c(cc1OC[C@@H](O)CO)ncc1c3ccc(C#N)cc3[nH]c21 | 56% | 0% | 81% | 35% | 38% | 47% | 42% | 76% | 0% | 0% | 0% | 0% | 33% | 0% | 0% | 0% | 9% | 5% | 62% | 0% |
| O=C(Nc1n[nH]c2cc(-c3cccc(F)c3)ccc12)C1CC1 [SB-735464] | 0% | 2% | 0% | 4% | 37% | 18% | 5% | 11% | 3% | 6% | 1% | 7% | 17% | 0% | 37% | 13% | 4% | 0% | 34% | 8% |
| NCC(NC(=O)c1cc(-c2cn[nH]c2)c(-c2ccnc3[nH]ccc23)s1)c1ccccc1.O=C(O)C(F)(F)F.O=C(O)C(F)(F)F (stereo not shown) [GSK1325775] | 0% | 39% | 16% | 41% | 50% | 80% | 71% | 49% | 98.7% | 98% | 0% | 52% | 66% | 14% | 5% | 14% | 29% | 99.8% | 98.7% | 95.1% |
| Cc1nnc(-c2ccc3occ(-c4ccc(C(C)O)cc4)c3c2)o1 (stereo not shown) | 0% | 24% | 80% | 31% | 0% | 4% | 27% | 17% | 7% | 17% | 0% | 0% | 0% | 2% | 0% | 0% | 21% | 11% | 0% | 0% |
